Screening results from PubChem.
UHRF1 binding: human UHRF1 methylated DNA binding inhibitors. AID 687016. UHRF1 binding to methylated oligo, TR-FRET. 370,000 compounds, 0.75% hits. inhibition, % at 4.4 µM; in the data active = inhibition above about 21%;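 note: UHRF1 SRA domain binding a hemimethylated CpG hairpin DNA probe; 0% = median of test compound wells and 100% = reference inhibitor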
proKLK7 act: proKLK7 (human) activation, primary screen | P49862 | AID 652039 | activation, % at 7 µM | 370,000 compounds, 0.9% hits | purified proKLK7, EDANS-DABCYL substrate fluorescence; 100% is mature enzyme control, 0% vehicle;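 active = activation above the mean of all tested compounds plus 3 SD, computed per campaign excluding outliers beyond control limits, cut at about 13% in these data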
MBD2 inh: blocks human MBD2 binding to methylated DNA | inhibition, % at 4.4 µM | TR-FRET, MBD2 binding to methylated oligonucleotide | Q9UBB5 | 370,000 compounds, 0.31% hits; in the data active = inhibition above about 13%
Target sequence (Q9UBB5 whole entry, looked up): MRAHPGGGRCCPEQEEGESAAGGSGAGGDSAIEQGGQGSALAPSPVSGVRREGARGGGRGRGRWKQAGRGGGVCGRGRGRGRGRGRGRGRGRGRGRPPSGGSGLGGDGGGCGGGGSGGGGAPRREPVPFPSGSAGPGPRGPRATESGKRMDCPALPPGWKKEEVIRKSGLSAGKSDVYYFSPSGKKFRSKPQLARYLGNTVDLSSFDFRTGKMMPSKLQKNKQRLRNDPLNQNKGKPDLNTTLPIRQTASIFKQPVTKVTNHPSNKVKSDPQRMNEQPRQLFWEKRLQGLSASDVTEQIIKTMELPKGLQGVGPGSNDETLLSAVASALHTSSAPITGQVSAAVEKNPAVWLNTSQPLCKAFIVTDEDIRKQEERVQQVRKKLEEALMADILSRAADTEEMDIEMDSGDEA
Rin1-Abl PPI inh: inhibitors of human Rin1-Abl protein interaction | inhibition, % at 7.35 µM | 360,000 compounds, 0.4% hits | TR-FRET Rin1/Abl binding, biochemical; in the data active = inhibition above about 5%, passing the limit was not always enough
LEDGF integ inh: blocks HIV-1 LEDGF/p75-dependent DNA integration. TR-FRET IN-LEDGF/p75 DNA integration, Eu/Cy5. inhibition, % at 3.7 µM. 370,000 compounds, 0.64% hits;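 active = inhibition above the screen-wide mean plus 3 SD, cut at about 13% in these data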;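 note: signal is the Cy5 over europium emission ratio at 671 and 618 nm; 0% = plate median of compound wells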
Neddylation inh: blocks human cullin neddylation; P61081+Q13564; TR-FRET cullin neddylation, biochemical; calls only at 25 µM; 360,000 compounds, 0.58% hits; in the data active = inhibition above about 36%
Neddyl conf: cullin neddylation inhibition, confirmation. shares compounds with Neddylation inh. 1,800 compounds, 13% hits. TR-FRET cullin neddylation biochemical assay. calls only at 25 µM; in the data active = inhibition above about 40%;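 note: neddylation substrate is the cullin 1 ring ligase complex with SKP2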
* = called active by the depositor; i = inactive; . = no result shown; + = active, no number; ! = not confirmed by another sample. Sampled rows, rich in hits. Any-hit rate of the full collection: about 3.1%.

SMILES	UHRF1 binding	proKLK7 act	MBD2 inh	Rin1-Abl PPI inh	LEDGF integ inh	Neddylation inh	Neddyl conf
COc1cc(NC(=O)c2cc(C)on2)cc(C(=O)Nc2cccc(C(F)(F)F)c2)c1	93*!	0	-3	5	2	i	.
CCN(CC)S(=O)(=O)c1ccc(NC=C(C#N)C#N)cc1	-4	1	-4	-5	1	i	.
CCCNS(=O)(=O)c1cccc(C(=O)OCc2cc(=O)oc3cc(OC)ccc23)c1	0	-4	3	-1	-4	i	.
CCCc1cc(=O)oc2c(C)c(OCC(=O)N3CCC[C@@H]3C(=O)O)ccc12	-2	-1	-1	-3	5	+	i
COc1ccc(S(=O)(=O)Nc2nc3ccccc3nc2Nc2cccc(C(=O)O)c2)cc1	2	1	-3	-2	-1	+	i
COc1ccccc1CNC(=O)CN1C(=O)N(C)C2(CCCCC2)C1=O	0	1	-5	-1	3	i	.
COc1cccc(C(C)(O)c2nc(-c3ccc(F)cc3OC)cs2)c1 (stereo not drawn)	0	0	-9	0	1	i	.
COc1ccc(CNC(=O)[C@@H]2CC=C[C@@H]3CCN(C4CCCCC4)C(=O)[C@@H]32)cc1	-1	0	-1	3	1	i	.
COc1ccc(/C(C)=N/NC(=O)c2ccc(CSc3cccc4cccnc34)cc2)cc1OC	-4	5	-1	-4	-1	+	i
Cc1ccc(S(=O)(=O)NN2C(=O)c3ccccc3NC2c2ccco2)cc1 (stereo not drawn)	-1	5	-3	2	3	i	.
O=C(Nc1ccc2nc(-c3cccnc3)[nH]c2c1)C1CCCCC1	-2	1	1	0	-2	+	i
O=c1[nH]c(SCc2n[nH]c(=S)n2-c2ccccc2)nc2ccccc12	3	0	-1	1	0	i	.
Clc1ccc(-c2nc(N3CCOCC3)nc3ccccc23)cc1	12	-1	-4	-3	-1	+	.
COc1ccc(CCNC(=O)COC(=O)CSc2ccc(C(N)=O)cc2[N+](=O)[O-])cc1OC	-1	1	-8	-4	2	i	.
C=CCN(CC=C)Cc1c(C)[nH]c2ccc(C(=O)OCC)cc2c1=O	-3	-3	-1	-1	1	+	i
Cc1cccc(C)c1NC(=O)Cn1nnc(-c2ccncc2)n1	-3	-1	-5	.	1	.	.
Fc1cc2[nH]c(=S)[nH]c2cc1Cl	-3	0	0	-1	-2	+	i
COc1cc2c(c(OC)c1OC)-c1ccc(NC(=O)c3ccc(F)cc3)c(=O)cc1[C@@H](NC(C)=O)CC2	21*	-1	8	3	7	i	.
COC(=O)[C@]12C[C@H](CC(=O)N3CCN(C(=O)C4CC4)CC3)C(=O)N(CCC3=CCCCC3)C1=C[C@H](C(C)(C)C)O[C@@H]2C	-1	0	-5	.	2	.	.
Cc1cccc(/C=N/NC(=O)Cc2cccs2)c1	-1	0	2	3	3	i	.
Cc1nnc(SCC(=O)N(CC(C)C)c2c(N)n(Cc3ccccc3)c(=O)[nH]c2=O)n1N	2	-1	-3	3	-1	i	.
COc1ccc(C(C(=O)NCC2CCCO2)N(C(=O)c2snc(C(N)=O)c2N)c2ccccc2)cc1OC (stereo not drawn)	0	1	0	0	-2	+	+
Cc1ccccc1-c1cc2nc(C)c(Cl)c(=O)n2[nH]1	4	1	-1	0	-1	+	i
N#Cc1nc(-c2ccco2)oc1NCc1ccccc1Cl	1	0	4	1	1	+	i
CCN(CC)c1ncnc2c1ncn2[C@H]1CN(Cc2ccccc2)C[C@@H](CO)O1	6	0	10	0	2	i	.
CN(CC(=O)N/N=C/c1ccc(F)cc1)S(=O)(=O)c1ccccc1	2	0	3	-1	-2	i	.
CCCCC(=O)c1ccc(O)cc1	-4	1	0	4	-3	i	.
CC(=O)Nc1nc(-c2ccc(Cl)cc2)nc(C)c1C(C)=O	-1	-1	-1	4	-8	i	.
